Among all 2,100 compounds or so, about 1,100 (52%) were called active. Another 27% or so got no clear call; they are omitted. Calls come from the whole dose curve; as a rule, active = well fitted inhibition curve with a large enough effect; inconclusive = small, poorly fitted or top-dose-only effect; inactive = no such curve, though single readings can be large or run the other way. The set was probably picked from earlier hits. Some of the results follow.
What follows are compounds tested against DNA dC->dU-editing enzyme APOBEC-3G (Homo sapiens) (UniProt Q9HC16) (assay: qHTS for inhibitors of Vif-A3G interactions: Cherry picks counterscreen). Details: HeLa A3G-eYFP + Vif (tagged APOBEC3G with the HIV-1 protein that degrades it), eYFP fluorescence, 24 h.
DNA dC->dU-editing enzyme APOBEC-3G (Homo sapiens), sequence (Q9HC16 whole entry, looked up): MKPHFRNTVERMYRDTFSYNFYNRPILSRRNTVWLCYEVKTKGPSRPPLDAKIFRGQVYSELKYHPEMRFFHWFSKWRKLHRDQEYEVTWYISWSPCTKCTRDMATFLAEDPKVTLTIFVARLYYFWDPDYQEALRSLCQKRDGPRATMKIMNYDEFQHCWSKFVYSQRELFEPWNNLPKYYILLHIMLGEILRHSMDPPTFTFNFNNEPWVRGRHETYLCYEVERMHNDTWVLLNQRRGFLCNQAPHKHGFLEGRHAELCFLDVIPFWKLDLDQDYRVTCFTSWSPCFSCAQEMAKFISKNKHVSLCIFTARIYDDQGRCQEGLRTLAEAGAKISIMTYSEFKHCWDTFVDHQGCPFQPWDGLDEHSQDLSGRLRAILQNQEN
In short: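 Readout is eYFP fluorescence (488 nm excitation, 500-530 nm emission) measured on Acumen Explorer after 24 h compound exposure, several concentrations, at 37 deg C. Cells: HeLa stably co-expressing Vif and C-terminally eYFP-tagged A3G; MG132 positive control.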
With `COc1cc2ccccc2cc1C(=O)N/N=C/c1cccs1` the Potency was 1.77 µM (active).
`ClCc1nc2ccccc2n1Cc1ccccc1` was tested, and the Potency was 20.6 µM (active).
`O=C(Nc1nc2c(F)cccc2s1)c1ccc([N+](=O)[O-])o1` was tested, and the max response was -8.08% (inactive).
For `CC[n+]1c(/C=C/Nc2ccccc2)oc2ccccc21`, the Potency was 9.2 µM (active).
In the case of `CN(C)c1ccc(/C=C/c2ccnc3ccc(-c4ccccc4)cc23)cc1`, the Potency is reported as 5.8 µM (active).
With `c1ccc(-c2cccc(-c3ccccn3)n2)nc1` the max response was -27.5% (inactive).
In the case of `C[n+]1ccc(/C=C/c2c[nH]c3ccccc23)cc1`, the Potency is reported as 8.2 µM (active).
For `Nc1c(C(=O)Nc2ccc(S(=O)(=O)N3CCCC3)cc2)sc2nc3ccc(OC(F)(F)F)cc3cc12`, the Potency was 18.4 µM (active).
With `O=C1S/C(=C\c2ccc(N3CCOCC3)o2)C(=O)N1c1ccccc1` the Potency was 1.98 µM (active).
In the case of `COc1ccc(OC)c(NC(=O)Cn2cnc3onc(-c4ccc(Cl)cc4)c3c2=O)c1`, the max response is reported as 9.98% (inactive).
With `CCCN1CCc2c(sc(NC(=O)c3ccc(S(=O)(=O)N4CCN(C(=O)OCC)CC4)cc3)c2C(N)=O)C1` the Potency was 23.1 µM (active).
In the case of `Cc1cc(NC(=O)Nc2nnc(N(C)Cc3ccccc3)s2)ccc1Br`, the max response is reported as 20.9% (inactive).
With `O=C1N/C(=C\c2ccccc2)c2ccccc21` the Potency was 0.994 µM (active).
For `O=C(Nc1ccc(Cl)cn1)c1cccc(S(=O)(=O)N2CCCCCC2)c1`, the max response was 1.56% (inactive).
With `Cc1ccc(N2C(=O)c3cccc4c(N5CCN(C)CC5)ccc(c34)C2=O)c2cccnc12` the Potency was 15.8 µM (active).
For `N#CCSc1ccccc1NC(=O)COc1ccc(-c2nnco2)cc1`, the Potency was 12.5 µM (active).
In the case of `COc1cc(/C=C2\C(=N)N3N=C(S(C)(=O)=O)SC3=NC2=O)ccc1OC(=O)c1ccco1`, the max response is reported as 53.1% (inactive).
In the case of `C=CCN1C(=O)c2ccc(C(=O)N(CC(C)C)c3c(N)n(CCCC)c(=O)[nH]c3=O)cc2C1=O`, the max response is reported as 1.27% (inactive).
For `CCOc1ccc(S(=O)(=O)N(CC(=O)N/N=C/c2ccc(-c3ccc([N+](=O)[O-])cc3)o2)c2ccccc2)cc1`, the Potency was 11.2 µM (active).
`CN(C)CCOc1ccc2c(c1)C(=O)C(=Cc1ncc([N+](=O)[O-])n1C)C2` was tested, and the Potency was 8.86 µM (active).
`Cc1cccc(OCCOc2ccccc2C=C(C#N)C#N)c1` was tested, and the Potency was 22.3 µM (active).
With `CC(C)NC(=S)N/N=C/c1sc(N2CCCCC2)nc1-c1cccs1` the Potency was 20.6 µM (active).
With `COC(=O)c1cc(NC(=O)c2ccccc2)c(=O)oc1/C=C/Nc1ccc(Oc2ccccc2)cc1` the max response was 11.8% (inactive).
In the case of `Cc1cc(NC(=O)/C(C#N)=C\c2ccc(-c3ccc(SC(F)F)cc3)o2)n(-c2ccccc2)n1`, the Potency is reported as 2.59 µM (active).
In the case of `CN1CCC(OC(=O)c2cc3cc(Cl)cc(Cl)c3oc2=O)CC1`, the max response is reported as 17.4% (inactive).
With `COc1ccccc1N1C(=O)c2cccc3c(C(=O)O)ccc(c23)C1=O` the max response was 6.39% (inactive).
In the case of `Cc1ccc(NC(=S)N=Nc2c(O)n(C)c3ccc(S(=O)(=O)N4CCOCC4)cc23)cc1`, the max response is reported as 0.754% (inactive).
With `O=[N+]([O-])c1cc(Cl)c2cccnc2c1O` the max response was 30.7% (inactive).
With `CCN(CC(=O)Nc1ccccc1-c1ccccc1)Cc1nc2ccccc2c(=O)[nH]1` the Potency was 12.5 µM (active).
In the case of `CCCCCCc1cc2cc(-c3nnc(-c4ccccc4)o3)c(=O)oc2cc1O`, the Potency is reported as 1.98 µM (active).
`COc1ccccc1N1CCN(C(=O)c2ccc3ncsc3c2)CC1` was tested, and the Potency was 17.7 µM (active).
`Cc1c(NC(=O)c2csc3c2CCCC3)c(=O)n(-c2ccccc2)n1C` was tested, and the max response was -8.09% (inactive).
For `COc1ccc(/C=C2\Oc3cc(OC(=O)N4CCOCC4)ccc3C2=O)c(OC)c1`, the max response was -18.4% (inactive).
With `O=c1c2cc3ccccc3n2cnn1Cc1ccccc1F` the Potency was 12.5 µM (active).
`Cc1ccc(CNC(=O)C2CC(c3cc(C(F)(F)F)cc(C(F)(F)F)c3)=NO2)o1` (stereo unspecified) was tested, and the Potency was 8.86 µM (active).
For `Cc1c(C(=O)OC2CCCCC2)[nH]c2c1C(=O)CC(c1ccccc1Cl)C2` (stereo unspecified), the Potency was 9.2 µM (active).
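Note: hits raise yellow fluorescence by blocking Vif-driven A3G-eYFP degradation; nearly all actives have a fitted effect of over 70% in size.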
Potency is the fitted concentration of half-maximal effect.
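Throughout, for max response: max response given as percent of control signal.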
